What all share (design): species or system human, MV4-11 + K-562 + COLO205 + SK-N-BE2 + OVCAR-8
The test system of one experiment is ABL1. The settings on record: read-out: apparent Kd, n = 1.
A further experiment relates to ABL2. As to conditions: read-out: apparent Kd, n = 1.
The next experiment relates to BTK. As to conditions: read-out: apparent Kd, n = 1.
The test system of another experiment is CIT. As to conditions: read-out: apparent Kd; compound concentrations:100 nM and 1000 nM (sheet 'Samples'); n = 1.
In the next experiment the test system is EPHB1. As to conditions: read-out: apparent Kd, n = 1.
Another experiment has as its system LCK. The settings on record: read-out: apparent Kd, n = 1.
For another experiment, the system named is MAPK14. As to conditions: read-out: apparent Kd, compound concentrations: 100 nM and 1000 nM (sheet 'Samples'), n = 1.
Another experiment deals with PTK6. The settings on record: read-out: apparent Kd, n = 1.
Another experiment deals with MAP3K11. The settings on record: read-out: apparent Kd, n = 1.
The subject of a further experiment is RPS6KA3. The settings on record: read-out: apparent Kd, n = 1.
In the next experiment the test system is NUAK2. As to conditions: read-out: apparent Kd, n = 1.
The next experiment has as its system PAK6. As to conditions: read-out: apparent Kd, n = 1.
The test system of the next experiment is AURKB. As to conditions: read-out: apparent Kd, n = 1.
The next experiment has as its system CDC42BPB. As to conditions: read-out: apparent Kd, n = 1.
For the next experiment, the system named is RPS6KB1. As to conditions: read-out: apparent Kd; compound concentrations: 100 nM and 1000 nM (sheet 'Samples'), CATDS: 1.09553659906664E-2; n = 1.
In a further experiment the test system is ACVR1B. The settings on record: read-out: apparent Kd; compound concentrations:100 nM and 1000 nM (sheet 'Samples'); n = 1.
The subject of the next experiment is IRAK3. The settings on record: read-out: apparent Kd; compound concentrations:100 nM and 1000 nM (sheet 'Samples'); n = 1.
In a further experiment the test system is TTK. The settings on record: read-out: apparent Kd; compound concentrations:100 nM and 1000 nM (sheet 'Samples'); n = 1.
Another experiment relates to PRKCA. The settings on record: read-out: apparent Kd; compound concentrations:100 nM and 1000 nM (sheet 'Samples'); n = 1.
Setting [1] is: compound concentrations:100 nM and 1000 nM (sheet 'Samples').

Consider 7 compounds from paper PMC11062922 (Nature Chemical Biology, 2023).

Read-outs that look alike come from different tables or passages of the source.

In the case of `CC(C)N1CCC(n2cnc(-c3ccc(F)cc3)c2-c2ccnc(N)n2)CC1` [SB-223132], the potency estimated from few doses with ABL1 (setting [1]) is 1110 nM; in the experiment with ABL2 (setting [1]), 723 nM; in the experiment with BTK (setting [1]) it was 842 nM; in the experiment with CIT, 886 nM; in the experiment on EPHB1 (setting [1]) it was 656 nM; with LCK (setting [1]), 880 nM. Further, the potency estimated from few doses is 40 nM in the experiment on MAPK14 (CATDS: 8.3649714811029202E-2) and 1390 nM in the experiment with PTK6 (setting [1]).

For the compound `CCOC(=O)N1CCC(n2cnc(-c3ccc(F)cc3)c2-c2ccnc(N)n2)CC1` [SB-219952], the potency estimated from few doses with ABL1 (compound concentrations: 100 nM and 1000 nM (sheet 'Samples'), CATDS: 8.9388068544210691E-3) is 1180 nM; in the experiment on ABL2 (compound concentrations: 100 nM and 1000 nM (sheet 'Samples'), CATDS: 1.2118968768927599E-2) it was 552 nM; in the experiment on BTK (compound concentrations: 100 nM and 1000 nM (sheet 'Samples'), CATDS: 1.0743585683712699E-2) it was 726 nM; with EPHB1 (compound concentrations: 100 nM and 1000 nM (sheet 'Samples'), CATDS: 1.10661154917942E-2), 677 nM; in the experiment with LCK (compound concentrations: 100 nM and 1000 nM (sheet 'Samples'), CATDS: 1.05022707080212E-2), 767 nM; in the experiment on MAP3K11 (compound concentrations: 100 nM and 1000 nM (sheet 'Samples'), CATDS: 1.0131438391308501E-2), 838 nM. The potency estimated from few doses in the experiment on MAPK14 (CATDS: 3.3048485919856201E-2) was 97.1 nM; in the experiment on PTK6 (compound concentrations: 100 nM and 1000 nM (sheet 'Samples'), CATDS: 1.0027639490301001E-2), 861 nM; in the experiment on RPS6KA3 (compound concentrations: 100 nM and 1000 nM (sheet 'Samples'), CATDS: 7.9232054284878294E-3), 1760 nM.

`Cl.Nc1c(C(=O)c2cccc(C#CCN3CCCCC3)c2)cnn1-c1ccc(F)cc1` [RO1154461-001]: the potency estimated from few doses in the experiment on ABL1 (compound concentrations: 100 nM and 1000 nM (sheet 'Samples'), CATDS: 1.29854856136426E-2) was 806 nM; with ABL2 (compound concentrations: 100 nM and 1000 nM (sheet 'Samples'), CATDS: 1.9255632348685402E-2) it was 323 nM; in the experiment with BTK (compound concentrations: 100 nM and 1000 nM (sheet 'Samples'), CATDS: 1.2670518401124599E-2), 863 nM; in the experiment with EPHB1 (compound concentrations: 100 nM and 1000 nM (sheet 'Samples'), CATDS: 2.02427776556733E-2) it was 292 nM; with LCK (compound concentrations: 100 nM and 1000 nM (sheet 'Samples'), CATDS: 1.3782974497271E-2), 687 nM; in the experiment on NUAK2 (compound concentrations: 100 nM and 1000 nM (sheet 'Samples'), CATDS: 1.07977981674066E-2), 1430 nM. The potency estimated from few doses is 927 nM in the experiment with PAK6 (compound concentrations: 100 nM and 1000 nM (sheet 'Samples'), CATDS: 1.2359364494815299E-2); 717 nM in the experiment with PTK6 (compound concentrations: 100 nM and 1000 nM (sheet 'Samples'), CATDS: 1.35601917152245E-2).

Regarding `CN(c1ccc(NC(=O)Nc2cccc(Cl)c2)cc1)c1ccnc(N)n1.Cl` [GW830707A], the potency estimated from few doses is 90.3 nM in the experiment on ABL1 (compound concentrations: 100 nM and 1000 nM (sheet 'Samples'), CATDS: 1.69612830125371E-2); 18.9 nM in the experiment with ABL2 (compound concentrations: 100 nM and 1000 nM (sheet 'Samples'), CATDS: 3.1249349132144801E-2); 1010 nM in the experiment with AURKB (compound concentrations: 100 nM and 1000 nM (sheet 'Samples'), CATDS: 1.11325754696811E-2); 58.1 nM in the experiment on BTK (compound concentrations: 100 nM and 1000 nM (sheet 'Samples'), CATDS: 1.93862363831281E-2); 126 nM in the experiment on CDC42BPB (compound concentrations: 100 nM and 1000 nM (sheet 'Samples'), CATDS: 1.55962433330884E-2); 31.2 nM in the experiment with EPHB1 (compound concentrations: 100 nM and 1000 nM (sheet 'Samples'), CATDS: 2.4630351484746099E-2). Further, the potency estimated from few doses was 788 nM in the experiment with LCK (compound concentrations: 100 nM and 1000 nM (sheet 'Samples'), CATDS: 1.1469376819807401E-2); 1270 nM in the experiment on NUAK2 (compound concentrations: 100 nM and 1000 nM (sheet 'Samples'), CATDS: 1.08459098062964E-2); 1390 nM with PAK6 (compound concentrations: 100 nM and 1000 nM (sheet 'Samples'), CATDS: 1.07398015427933E-2); 1160 nM in the experiment on RPS6KB1.

Turning to `CNC(=O)c1ccccc1Nc1nc(Nc2ccc(N3CCOCC3)cc2)ncc1Cl.Cl` [GSK1576028A], the potency estimated from few doses with ABL1 (setting [1]) was 1640 nM; in the experiment on ACVR1B it was 243 nM; with AURKB (setting [1]), 55 nM; in the experiment on BTK (setting [1]), 256 nM; in the experiment with IRAK3 it was 3.81 nM; with LCK (setting [1]), 234 nM. The potency estimated from few doses in the experiment with NUAK2 (setting [1]) was 1370 nM; in the experiment on PTK6 (setting [1]), 297 nM; in the experiment on RPS6KA3 (setting [1]), 549 nM; in the experiment with TTK it was 2100 nM.

Turning to `NCCNS(=O)(=O)c1ccc(-c2ccnc3[nH]ccc23)cc1` [GSK977617A], the potency estimated from few doses with ABL1 (setting [1]) is 681 nM; in the experiment with ABL2 (setting [1]), 277 nM; with BTK (setting [1]), 642 nM; in the experiment with CDC42BPB (setting [1]), 1700 nM; in the experiment on EPHB1 (setting [1]), 463 nM; with LCK (setting [1]), 515 nM. For the same compound, the potency estimated from few doses in the experiment with MAP3K11 (setting [1]) was 1370 nM; in the experiment with PAK6 (setting [1]), 1310 nM; in the experiment with PRKCA it was 1270 nM.

Regarding `CCn1c(-c2nonc2N)nc2c(C#CC(C)(C)O)nc(OC[C@@H](N)c3ccccc3)cc21` [GSK938890A], the potency estimated from few doses with PAK6 (compound concentrations: 100 nM and 1000 nM (sheet 'Samples'), CATDS: 9.3701498593083701E-2) was 129 nM.
